In PubChem BioAssay (NCI):
About 79,000 compounds went through this panel and 15% of them were active in at least one assay; those are over-represented in the sample as a whole. A number with no mark means an inactive call. Activity calls are given as the source filed them. No stated cut-off is given here; in the data, active means growth inhibition above about 70%; inactive means the rest.

Assay: NCI Yeast Anticancer Drug Screen. Data for the sgs1 strain (AID 173);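 further: 0% = growth of vehicle-only control cultures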
Conditions: S. cerevisiae sgs1 mutant, stronger effect = higher value
Description: Growth inhibition of yeast strains with defined genetic alterations is measured as a screen for potential anti-cancer activity. Selected strains with alterations in DNA damage repair or cell cycle control were exposed to compounds and growth inhibition was measured relative to vehicle treated controls. The strain used in this assay is sgs1

SMILES	growth inhibition (at 1.2 µM) [%]	growth inhibition (at 3.7 µM)	growth inhibition (at 11.0 µM)	growth inhibition (at 33.0 µM)	growth inhibition (at 100.0 µM)
C/C(=N\NC(=S)NC1CCCC1)c1ccccn1	0	79% (active)	99% (active)	99% (active)	99% (active)
CCCCCCSc1nc(COC(=O)NC)c(COC(=O)NC)n1C	-4	-3%	-6%	59%	99% (active)
CCCCCC(=O)c1ccc(O)cc1O	-19	-2%	-6%	90% (active)	98% (active)
COC(=O)c1cccc(C)c1C(=O)c1c(C)cc(C)cc1C	1	3%	7%	25%	65%
S=P(N1CC1)(N1CC1)N1CC1	-2	-4%	-2%	3%	20%
CC(=O)C1(O)Cc2c(O)c3c(c(O)c2C(OC2CC(N)C(O)C(C)O2)C1)C(=O)c1ccccc1C3=O (stereo not given)	-14	60%	93% (active)	97% (active)	98% (active)
CNc1nc(C)nc2c1cnn2-c1ccc([N+](=O)[O-])cc1	5	4%	44%	69%	80% (active)
CCc1[nH]nc(C(N)=O)c1N=NN(C)C	0	-5%	15%	53%	88% (active)
